Reference: the supplement of paper PMC6555819

Experiments:
Experiment in all cases: PBM binding z-score (relative to random genomic background probes); higher = stronger binding; sequences stand for … in GC…GCGATTGACAGCGTAGAATGAAGG
[1] = test system: PPARg:RXRa DBDmut IVT, anti-RXR (DBD mutation: RXRa K156A/R161A, NR concentration 270 nM, RXRa partner concentration 90 nM)
In short: (§1)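 On custom Agilent 4×180K arrays, double-stranded probes with 34-nt variable regions carried direct-repeat seeds, single-nucleotide variants, half-site ablations or random human genomic background. Ligand-free nuclear receptor dimers were applied for 1 h, and binding was read with antibodies against each partner (one per run). Binding z-scores come from regression-normalized fluorescence, with the random background probes as reference.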

[2] = test system: PPARg:RXRa IVT, anti-PPARg (NR concentration 270 nM, RXRa partner concentration 90 nM)
In short: as §1

[3] = test system: PPARg DBDmut:RXRa IVT, anti-PPARg (DBD mutation: PPARg1 K132A/R137A, NR concentration 270 nM, RXRa partner concentration 90 nM)
In short: as §1

[4] = test system: PPARg DBDmut IVT, anti-PPARg (DBD mutation: PPARg1 K132A/R137A, NR concentration 270 nM)
In short: as §1

[5] = test system: PPARg homodimer (NR concentration 180 nM)
In short: as §1

[6] = test system: PXR:RXRa (NR concentration 270 nM, RXRa partner concentration 90 nM)
In short: as §1

[7] = test system: PXR homodimer (NR concentration 270 nM)
In short: as §1

[8] = test system: RARa:RXR (NR concentration 270 nM, RXRa partner concentration 90 nM)
In short: as §1

[9] = test system: RARa homodimer (NR concentration 270 nM)
In short: as §1

[10] = test system: RARb:RXRa (NR concentration 270 nM, RXRa partner concentration 90 nM)
In short: as §1

Sequence	PBM binding z-score [1]	PBM binding z-score [2]	PBM binding z-score [3]	PBM binding z-score [4]	PBM binding z-score [5]	PBM binding z-score [6]	PBM binding z-score [7]	PBM binding z-score [8]	PBM binding z-score [9]	PBM binding z-score [10]
CGTCAAAGTACAAGGTAACGTAACAGAAAGCAGC	0.112	0.638	-0.0581	-0.118	0.323	-0.0227	-0.131	0.281	0.369	1.1
CCCAGTTGGTCAGGAGGTCACACACCGGATATGA	0.556	3.46	-0.0435	-0.356	2.74	3.97	1.3	4.22	1.81	3.79
CCGACTGGGGCATAAGGTTACCGTAAGCCAGCCC	3.14	3.4	-0.802	-1.39	0.271	0.55	-0.911	1.66	-0.61	1.98
TCTGCTAGGACAACGATGGTCAGCTAATCTGCTA	0.636	-0.317	-0.808	-0.587	-1.47	-0.66	-1.33	-0.497	-0.832	0.175
GCAGACAGGTGAAACTCAGGTAACTCAGGGTGGC	0.904	0.656	-0.318	-0.994	-0.214	0.118	-0.356	0.625	-0.536	0.901
CTACCAAGGTGAAAAAGGTCGTTGATTACTATTC	1.42	1.39	0.0289	-0.0502	0.878	2.31	1.09	2.56	0.555	2.02
CCGACTGGTGCAAAGGTTACCATACTCAGTACGA	0.299	2.67	0.0281	-0.547	1.18	2.07	-0.109	2.87	0.34	1.96
TCGAGTAGGTTAGTCGGGGCATTGAGCCAACATA	2.07	2.19	-0.804	-1.03	-0.25	-0.121	-0.392	0.186	-0.979	0.355
TAGCCTAGGTTAGATCGGGCCAGTATACGCTATA	-0.639	0.069	-0.497	-0.751	-0.958	-0.294	-0.619	0.00533	-0.589	0.0949
GGAACGCGGGCAAAGTTGATAGCATCTGTCGACG	0.331	0.502	-0.831	-0.512	-0.0903	-0.43	-0.509	0.0758	-0.689	0.414
CCGACTGGGGCACAGGTTACCATACTCAGTACGA	3.76	4.97	-0.354	-0.501	1.14	0.174	-0.362	0.462	0.15	1.07
CCTACTGGGCCAAAGGTAATTGATTCCAATGCTC	5.36	4.68	0.0261	0.0447	0.234	-0.286	-0.264	-0.0121	-0.474	0.179
AGTCAAAGTTCATCTAGGTAACGTAAGATATGCT	1.19	3.69	1.19	1.17	3.13	5	7.49	3.72	2	5.01
CGAACGAGGGCATGAATTGATAGCAAATGCCGAT	2.65	1.53	0.103	-0.47	0.00872	0.118	-0.261	0.259	-0.227	1.72
AGAATGTGGTTAAGATCAGGGAAACAGAATACAT	-0.145	0.0486	0.832	0.677	0.635	0.308	0.679	0.217	0.647	0.103
CCTTACGGGTCACGAGGTTATTGCACGACGAGCG	4.41	5.61	1.02	0.757	3.66	4.88	0.56	6.61	1.28	4.57
CCTACTGGGCTAAGGTCATTGATCAGTCAAAGCA	2.72	2.94	-0.43	-0.707	2.17	4.1	1.25	4.17	-0.024	3.5
GGAACGAGGGCATTCGAGTTTATAGCATGGCGAT	2.91	2.31	-0.439	-0.834	-0.0637	5.87	7.33	1.14	-0.16	1.9
TTACCAACGTGAAGGTCGTTGATCCCTCTGTAGA	0.422	-0.0578	-0.0855	-0.0405	0.497	1.42	0.561	1.13	-0.198	0.811
ACTTACGGGTCAACGAGGCTATAGCACGCGTATA	3.07	3.98	0.121	1.38	1.92	3.59	0.421	4.16	0.515	4.01
CGAACGAGAGCATGAGTTGATAGCAAATGCCGAT	-0.221	-0.445	0.0684	-0.174	-0.221	-0.273	-0.148	-0.442	-0.33	-0.53
ACAGACAGGTGTGTGAAGGTAACTCAGCTGGACG	-0.215	-0.0763	-0.159	-0.168	-0.299	-0.399	-0.457	-0.395	-0.0972	-0.265
ATATGTAGGTTACATCCGGGTGATTCAGGCTATG	6.76	7.32	2.76	2.26	1.49	0.723	0.414	0.999	0.428	1.05
